Assay results taken from PubChem BioAssay (NCI).
Compounds without any hit were thinned out: in the full panel of roughly 83,000, 20% have a hit.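 Compound tested at a single concentration for 48 hours in 96-well plates; a percent growth value below 10 was scored as active.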 A number with no mark means an inactive call.

The compounds below were run on MDA-MB-468 breast (assay: NCI-60 one-dose screen, 48 h (100 = growth as untreated, 0 = no growth, -100 = all killed)). Conditions: 10 µM unless noted.
`CCOC(=O)C1=C(C)NC(=O)NC1c1cc(=O)oc2ccc(C)cc12` (stereo not given) gave a growth of 106%. `Cc1ccc(/C=C2\C(=O)N(C)c3ccc(S(=O)(=O)Nc4ccc(C(C)(C)C)cc4)cc32)s1` gave a growth of 41.8%. `O=C1OC(c2ccc(-c3ccccc3)cc2)=C/C1=C/c1c2ccccc2cc2ccccc12` was tested, and the growth was 90.2%. `CCOC(=O)c1cc(C(=O)c2cc(OC)c(OC)c(OC)c2)n2nc(C)ccc12` was tested, and the growth was 37.4%. For `O=C(Nc1ncc(Cc2cc(C(F)(F)F)ccc2Cl)s1)C(=S)N1CCOCC1`, the growth was 84.3%. Compound `Nc1nc(-c2cccc([N+](=O)[O-])c2)c(N=Nc2cccc([N+](=O)[O-])c2)s1` has a growth of 62%. In the case of `O=C1Nc2ccc(Cl)cc2/C1=C\c1c(-c2ccc(Cl)cc2)nc2sc(C3CC3)nn12`, the growth is reported as 66.4%. With `COc1ccc(NC(=O)COc2ccccc2)c(C(N)=O)c1` the growth was 16.6%. With `CC(C)NC(=O)N/C=C(\C#N)C(N)=O` the growth was 93.6%. In the case of `COc1ccc2c(c1)C=C1CSCC3=Cc4cc(OC)ccc4OC13O2`, the growth is reported as 21.3%.
